Reference: PubChem BioAssay (EPA / NIEHS)
Calls of active or inactive are those of the source. The calls were made as follows: active = hit-call score of the fitted dose curve at least 0.9, where 1 is the maximum; inactive = score below 0.9.

How the values were obtained:
[1] = molecular target: CCAAT/enhancer-binding protein beta (Homo sapiens) (UniProt P17676); assay: ATG_C_EBP_CIS: Attagene CIS-FACTORIAL HepG2 Assay for human CCAAT/Enhancer Binding Protein (C/EBP) beta (AID 2282927); details: HepG2 Attagene cis-factorial transcription factor reporter; actives raise or lower the signal
Chain of CCAAT/enhancer-binding protein beta (Homo sapiens) (P17676 whole entry, looked up): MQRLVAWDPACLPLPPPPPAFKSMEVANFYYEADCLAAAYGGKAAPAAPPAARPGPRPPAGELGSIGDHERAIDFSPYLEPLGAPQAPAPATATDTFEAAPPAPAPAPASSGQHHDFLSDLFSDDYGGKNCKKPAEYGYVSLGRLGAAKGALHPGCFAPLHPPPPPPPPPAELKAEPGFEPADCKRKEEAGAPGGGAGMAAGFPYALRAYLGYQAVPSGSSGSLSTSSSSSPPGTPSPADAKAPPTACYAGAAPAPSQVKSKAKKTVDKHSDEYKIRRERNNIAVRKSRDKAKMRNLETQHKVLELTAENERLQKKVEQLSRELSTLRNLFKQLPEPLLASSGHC
Outline: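 HepG2, transient MRTU transfection, 24 h treatment. RT-PCR plus CE fluorescence; DMSO negative control, bidirectional fit.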

[2] = ATG_CMV_CIS: Attagene CIS-FACTORIAL HepG2 Assay for human CMV (Internal Marker) (AID 2282928); details: HepG2 CMV promoter reporter, transcription factor profiling; actives raise or lower the signal;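 also: endpoint acts as a background internal control marker rather than a target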
Outline: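 After transient transfection of HepG2 with reporter transcription units driven by cis-regulatory promoters, cells receive test chemical for 24 h. Labeled reporter amplicons, digested with HpaI, are sized and quantified by capillary electrophoresis against DMSO.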

[3] = ATG_AP_2_CIS: Attagene CIS-FACTORIAL HepG2 Assay for human Activator Protein 2 (AP-2) (AID 2282932); details: HepG2 AP-2 cis-reporter, Attagene transcription factor profiling; actives raise or lower the signal
Outline: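 Multiplexed mRNA reporter assay in HepG2: cis-regulated units report endogenous factor activity after 24 h treatment. Fluorescence from capillary electrophoresis of RT-PCR products gives the signal, with DMSO as baseline.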

[4] = ATG_BRE_CIS: Attagene CIS-FACTORIAL HepG2 Assay for human Bone Morphogenetic Protein (BMP) Response Element (BRE) (AID 2282933); details: HepG2 BMP response element reporter, Attagene transcription factor profiling; actives raise or lower the signal
Outline: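 A HepG2 multiplex reporter system measured inducible reporter mRNA 24 h post-dosing. Detection: RT-PCR, 6-FAM primer extension, HpaI digestion, capillary electrophoresis. Activity fitted bidirectionally relative to DMSO.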

[5] = molecular target: Transcription factor E2F1 (Homo sapiens) (UniProt Q01094); assay: ATG_E2F_CIS: Attagene CIS-FACTORIAL HepG2 Assay for human E2F Transcription Factor 1 (AID 2282935); details: HepG2 Attagene cis-reporter, E2F reporter RNA transcripts; actives raise or lower the signal
Chain of Transcription factor E2F1 (Homo sapiens) (Q01094 whole entry, looked up): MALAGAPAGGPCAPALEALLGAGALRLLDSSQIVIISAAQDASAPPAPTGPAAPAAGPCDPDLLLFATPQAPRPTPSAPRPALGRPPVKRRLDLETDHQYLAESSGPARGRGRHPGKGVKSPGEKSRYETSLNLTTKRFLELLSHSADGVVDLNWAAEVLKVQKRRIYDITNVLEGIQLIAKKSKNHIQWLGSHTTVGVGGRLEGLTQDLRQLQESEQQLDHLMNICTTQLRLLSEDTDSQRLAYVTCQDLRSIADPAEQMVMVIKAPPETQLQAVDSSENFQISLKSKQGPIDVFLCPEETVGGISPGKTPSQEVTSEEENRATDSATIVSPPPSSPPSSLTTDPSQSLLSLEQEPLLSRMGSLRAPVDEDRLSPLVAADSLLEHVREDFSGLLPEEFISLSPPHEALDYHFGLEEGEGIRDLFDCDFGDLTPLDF
Outline: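 Measures reporter transcript levels via RT-PCR with capillary electrophoresis detection in HepG2 cells harboring cis-regulated reporter units; 24 h post-dose; bidirectional curve fitting with DMSO as baseline.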

[6] = ATG_E_Box_CIS: Attagene CIS-FACTORIAL HepG2 Assay for human Enhancer Box (E-box) (AID 2282936); details: HepG2 E-box cis-reporter transcription, actives raise or lower the signal
Outline: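 First, HepG2 cells receive multiple cis-regulated reporter constructs by transient transfection. Next, chemicals are applied for 24 h. Finally, reporter mRNA is quantified via RT-PCR and capillary electrophoresis, with DMSO as baseline.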

[7] = ATG_M_61_CIS: Attagene CIS-FACTORIAL HepG2 Assay for M61 Transcription Factor (Internal Marker) (AID 2282937); details: HepG2 Attagene CIS-FACTORIAL M61 internal marker reporter; actives raise or lower the signal
Outline: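 Readout is reporter mRNA by RT-PCR, fluorescent primer extension and capillary electrophoresis, with gain or loss fitted relative to DMSO. Transfected HepG2 cells carrying endogenous-TF-driven cis reporters were exposed to chemicals for 24 hours.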

[8] = ATG_EGR_CIS: Attagene CIS-FACTORIAL HepG2 Assay for human Early Growth Response 1 (EGR1) (AID 2282938); details: HepG2 Attagene CIS-FACTORIAL EGR reporter mRNA; actives raise or lower the signal
Outline: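 After 24 h compound exposure, RNA from reporter-transfected HepG2 cells was reverse-transcribed, PCR-amplified, fluorescently labelled and resolved by capillary electrophoresis. EGR1 reporter transcript changes, up or down, were fitted against DMSO, reflecting endogenous transcription-factor activity.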

[9] = ATG_M_19_CIS: Attagene CIS-FACTORIAL HepG2 Assay for M19 Transcription Factor (Internal Marker) (AID 2282939); details: HepG2 Attagene CIS-FACTORIAL M19 internal marker reporter; actives raise or lower the signal
Outline: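 Chemical-treated HepG2 (24 h) with MRTU constructs; reporter transcripts detected by fluorescent RT-PCR fragment analysis on capillary electrophoresis. Internal background marker, DMSO as baseline.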

[10] = ATG_FoxO_CIS: Attagene CIS-FACTORIAL HepG2 Assay for human Forkhead box O (FoxO) (AID 2282943); details: HepG2 Attagene cis-reporter, FoxO element, mRNA; actives raise or lower the signal
Outline: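 Transfected HepG2 reporter cells exposed to test chemical for 24 h; reporter RNA measured by reverse transcription, PCR and fluorescent capillary electrophoresis; curves fitted for increases and decreases against DMSO.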

[11] = ATG_GATA_CIS: Attagene CIS-FACTORIAL HepG2 Assay for human GATA Binding Protein (AID 2282944); details: HepG2 GATA cis-element reporter, Attagene multiplex mRNA; actives raise or lower the signal
Outline: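 Transfected cis-reporter HepG2 cells were treated with chemicals for 24 hours. Total RNA was then converted to cDNA, amplified with reporter-specific primers and analysed by fluorescent capillary electrophoresis, using DMSO-treated wells as baseline.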

[12] = ATG_GLI_CIS: Attagene CIS-FACTORIAL HepG2 Assay for human Zinc Finger Protein GLI1 (AID 2282945); details: HepG2, Attagene cis-factorial reporter mRNA, GLI element; actives raise or lower the signal
Outline: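 Transiently transfected HepG2 cells report endogenous transcription factor activity via cis-element-driven reporter units. After 24 h compound exposure, reporter mRNA was measured by RT-PCR with capillary electrophoresis; bidirectional fitting against DMSO baseline.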

[13] = ATG_ISRE_CIS: Attagene CIS-FACTORIAL HepG2 Assay for human Interferon Regulatory Factor 1 (IRF1) binding to an Interferon-Stimulated Response Element (ISRE) (AID 2282948); details: HepG2 ISRE cis-reporter (Attagene), mRNA transcription readout; actives raise or lower the signal
Outline: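 Cell-based cis-reporter assay; HepG2; 24 h exposure; reporter mRNA by RT-PCR plus capillary electrophoresis fluorescence; activity in either direction scored relative to DMSO.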

[14] = ATG_M_32_CIS: Attagene CIS-FACTORIAL HepG2 Assay for M32 Transcription Factor (Internal Marker) (AID 2282949); details: HepG2 Attagene cis-factorial M32 reporter, mRNA; actives raise or lower the signal;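 also: background control marker of the multiplexed CIS panel rather than a real target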
Outline: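 Following 24 h chemical exposure of HepG2 cells transiently expressing cis-promoter reporter constructs, reporter transcript levels were determined by RT-PCR with fluorescent labelling and capillary electrophoresis, then fitted bidirectionally against DMSO.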

[15] = ATG_M_06_CIS: Attagene CIS-FACTORIAL HepG2 Assay for M06 Transcription Factor (Internal Marker) (AID 2282950); details: HepG2 Attagene CIS-FACTORIAL M06 internal marker reporter; actives raise or lower the signal
Outline: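 Cells (HepG2, transiently carrying cis-driven reporter units) receive chemical for 24 h before RNA isolation. Reporter cDNA is PCR-amplified, FAM-labelled by primer extension, HpaI-digested and sized on a capillary analyser.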

[16] = ATG_MRE_CIS: Attagene CIS-FACTORIAL HepG2 Assay for human Metal Responsive Element (MRE) (AID 2282954); details: HepG2 MRE cis-reporter transcription, Attagene multiplex; actives raise or lower the signal
Outline: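 Fluorescent reporter fragments separated by capillary electrophoresis give mRNA induction for the MRE unit after 24 h treatment of transfected HepG2 cells. Endogenous transcription-factor activity is read; DMSO serves as negative control and baseline.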

[17] = ATG_PXRE_CIS: Attagene CIS-FACTORIAL HepG2 Assay for human Pregnane X Receptor Element (PXRE) (AID 2282957); details: HepG2 Attagene CIS-FACTORIAL PXRE reporter, mRNA; actives raise or lower the signal
Outline: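 Cells: HepG2, transiently transfected reporter units under cis promoter control. Exposure: 24 h. Detection: reporter mRNA via RT-PCR/CE fluorescence; bidirectional fitting, DMSO-referenced.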

[18] = ATG_Sox_CIS: Attagene CIS-FACTORIAL HepG2 Assay for human SRY-box transcription factor (SOX) (AID 2282960); details: HepG2 Attagene cis-factorial SOX reporter, mRNA; actives raise or lower the signal
Outline: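 Reporter transcripts, measured by RT-PCR and capillary electrophoresis of labelled fragments, report endogenous SOX transcription factor activity. Transiently transfected human HepG2 cells receive chemical for 24 h; changes in either direction are fitted relative to DMSO.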

[19] = molecular target: Transcription factor Sp1 (Homo sapiens) (UniProt P08047); assay: ATG_Sp1_CIS: Attagene CIS-FACTORIAL HepG2 Assay for human Specificity Protein 1 (Sp1) (AID 2282961); details: HepG2 Sp1 cis-reporter transcription, actives raise or lower the signal
Chain of Transcription factor Sp1 (Homo sapiens) (P08047 whole entry, looked up): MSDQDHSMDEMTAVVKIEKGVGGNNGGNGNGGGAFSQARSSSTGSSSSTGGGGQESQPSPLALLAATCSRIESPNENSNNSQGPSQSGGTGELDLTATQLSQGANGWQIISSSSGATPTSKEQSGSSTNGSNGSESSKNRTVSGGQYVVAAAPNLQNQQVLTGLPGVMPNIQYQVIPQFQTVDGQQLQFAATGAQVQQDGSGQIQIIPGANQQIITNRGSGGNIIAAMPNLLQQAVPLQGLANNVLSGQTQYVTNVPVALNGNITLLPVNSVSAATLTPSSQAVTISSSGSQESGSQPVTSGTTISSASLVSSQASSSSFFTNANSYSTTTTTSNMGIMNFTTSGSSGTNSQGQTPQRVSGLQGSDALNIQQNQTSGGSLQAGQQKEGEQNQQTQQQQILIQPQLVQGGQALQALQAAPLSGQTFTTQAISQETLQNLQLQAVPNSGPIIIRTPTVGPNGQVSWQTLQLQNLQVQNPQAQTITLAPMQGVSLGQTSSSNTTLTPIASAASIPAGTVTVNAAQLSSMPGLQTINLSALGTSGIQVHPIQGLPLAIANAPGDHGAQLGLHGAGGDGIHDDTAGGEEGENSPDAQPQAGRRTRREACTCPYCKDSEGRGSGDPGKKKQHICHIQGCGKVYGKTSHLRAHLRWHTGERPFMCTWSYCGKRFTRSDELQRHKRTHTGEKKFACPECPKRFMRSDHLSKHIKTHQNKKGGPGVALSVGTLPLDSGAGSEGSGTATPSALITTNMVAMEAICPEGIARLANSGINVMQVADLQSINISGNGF
Outline: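 Read-out is reporter transcript level, measured by RT-PCR and fluorescent capillary electrophoresis after 24 h chemical treatment. System: transiently transfected HepG2 cells reporting endogenous transcription factor activity; gain or loss fitted against DMSO baseline.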

[20] = ATG_SREBP_CIS: Attagene CIS-FACTORIAL HepG2 Assay for human Sterol Regulatory Element Binding (SREBP) (AID 2282962); details: HepG2 Attagene cis-factorial SREBP reporter, mRNA; actives raise or lower the signal
Outline: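 mRNA induction of transfected cis-promoter reporters in HepG2 cells, 24 h post-dose. Detection: RT-PCR with 6-FAM-labelled products, HpaI digest, capillary electrophoresis. DMSO served as negative control and baseline.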

Measured: AC50

CCCCCCOC(=O)CCCCCCCC(=O)OCCCCCC
active: [17] 71.6 µM
inactive: all other assays above

O=C(C(=O)c1ccccc1)c1ccccc1
active: [17] 42.8 µM
inactive: all other assays above

CCOC(=O)c1ccccc1
active: [1] 68.7 µM | [13] 167 µM | [17] 100 µM | [19] 28 µM
inactive: all other assays above

CC[N+](CC)(CC(=O)Nc1c(C)cccc1C)Cc1ccccc1 (tested in a mixture with another compound)
active: [17] 21.8 µM
inactive: all other assays above

CC/C=C/CCO
active: [17] 40.5 µM
inactive: all other assays above

C=C(C)C(=O)OCCCCCC
active: [17] 26.5 µM
inactive: all other assays above

CC1=CCCC(C)(C)C12CCC(C)O2 (stereo not given)
active: [17] 1.28 µM
inactive: all other assays above
